A short description of experiment [1]: NCI Yeast Anticancer Drug Screen. Data for the rad50 strain (AID 155).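 Further: 0% = growth of vehicle-only cultures of the same strain.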 Conditions: S. cerevisiae rad50 strain growth inhibition, hits give high values. In a few lines:
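Growth of the mutant yeast was measured after compound exposure and referenced to vehicle-treated cultures.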

A short description of experiment [2]: NCI Yeast Anticancer Drug Screen. Data for the mec2-1 strain (AID 157). Conditions: S. cerevisiae mec2-1 strain, hits give high values. In a few lines: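 Strain: mec2-1 (DNA repair/cell cycle alteration). Compound exposure, then growth measured; inhibition expressed relative to vehicle.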
Experiment [3] is described as follows: NCI Yeast Anticancer Drug Screen. Data for the sgs1 mgt1 strain (AID 161).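 Further: 0% = growth of cultures given vehicle only.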 Conditions: S. cerevisiae sgs1 mgt1 strain, hits give high values. Summed up:
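Mutant yeast exposed to compound; growth scored against vehicle-only wells.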

Experiment [4] in a line: NCI Yeast Anticancer Drug Screen. Data for the cln2 rad14 strain (AID 165).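 Further: 0% = growth equal to vehicle treated cultures.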 Conditions: S. cerevisiae cln2 rad14 strain, hits give high values. Summed up: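 Compounds are applied to the cln2 rad14 yeast strain, and growth is then compared with that of vehicle-treated cultures to give inhibition.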
The nature of experiment [5]: NCI Yeast Anticancer Drug Screen. Data for the bub3 strain (AID 167). Conditions: S. cerevisiae bub3 mutant strain, hits give high values. Summed up:
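Whole-cell yeast assay. The mutant strain was incubated with compounds, and growth inhibition was determined by comparison with vehicle-treated cells.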

Experiment [6] is described as follows: NCI Yeast Anticancer Drug Screen. Data for the mlh1 rad18 strain (AID 175). Conditions: S. cerevisiae mlh1 rad18 strain growth inhibition, hits give high values. Summed up: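 Read-out is yeast growth inhibition, calculated against vehicle-only controls. The compound was applied to a strain engineered with DNA damage repair alterations.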
The mark [7] stands for this setting: at 5.0 µM (retest, dose inferred, filed as 0.5).
[8] abbreviates: at 50.0 µM (retest, dose inferred, filed as 5.0).

Growth inhibition data for ten compounds are collected here from PubChem BioAssay (NCI).

The panel holds about 79,000 compounds, 15% with a hit somewhere; the sample as a whole holds those more often. A number with no mark means an inactive call. Active and inactive are the calls of the source. No stated cut-off is given here; in the data, active means growth inhibition above about 70%; inactive means the rest.

Regarding `Cc1ccc2nc(-[n+]3cc4ccccc4cc3C)ccc2c1`, the growth inhibition is 9% in experiment [1] (setting [7]); 99% (active) in experiment [1] (setting [8]); 89% (active) in experiment [1] (at 50.0 µM); 1% in experiment [2] (setting [7]); 100% (active) in experiment [2] (setting [8]); 87.6% (active) in experiment [2] (at 50.0 µM). Further, the growth inhibition in experiment [3] (setting [7]) was 3%; in experiment [3] (setting [8]), 99% (active); in experiment [3] (at 50.0 µM), 89.3% (active); in experiment [4] (setting [7]), -1%; in experiment [4] (setting [8]), 83% (active); in experiment [4] (at 50.0 µM), 17.2%. Further, the growth inhibition was 1% in experiment [5] (setting [7]); 100% (active) in experiment [5] (setting [8]); 87.7% (active) in experiment [5] (at 50.0 µM); 5% in experiment [6] (setting [7]); 98% (active) in experiment [6] (setting [8]); 87.3% (active) in experiment [6] (at 50.0 µM).
Take `Cc1c(C)n(-c2ccccc2)c2nc(S(C)(=O)=O)nc(S(C)(=O)=O)c12`: the growth inhibition was 1% in experiment [1] (setting [7]); 98% (active) in experiment [1] (setting [8]); 71.2% (active) in experiment [1] (at 50.0 µM); 8% in experiment [2] (setting [7]); 98% (active) in experiment [2] (setting [8]); 79.3% (active) in experiment [2] (at 50.0 µM). Also, the growth inhibition was -15% in experiment [3] (setting [7]); 95% (active) in experiment [3] (setting [8]); 86.3% (active) in experiment [3] (at 50.0 µM); 40% in experiment [4] (setting [7]); 97% (active) in experiment [4] (setting [8]); 86.4% (active) in experiment [4] (at 50.0 µM). The growth inhibition in experiment [5] (setting [7]) is 0%; in experiment [5] (setting [8]) it was 98% (active); in experiment [5] (at 50.0 µM), 85% (active); in experiment [6] (setting [7]), 31%; in experiment [6] (setting [8]), 86% (active); in experiment [6] (at 50.0 µM) it was 87.2% (active).
Consider `O=C(O)CC(CCCc1ccccc1)C(=O)O` (stereo not given), for which the growth inhibition in experiment [1] (setting [7]) was -1%; in experiment [1] (setting [8]) it was -3%; in experiment [1] (at 50.0 µM), -7.45%; in experiment [2] (setting [7]), -41%; in experiment [2] (setting [8]), -3%; in experiment [2] (at 50.0 µM), 15.4%. The growth inhibition in experiment [3] (setting [7]) was -1%; in experiment [3] (setting [8]), -4%; in experiment [3] (at 50.0 µM), -10.8%; in experiment [4] (setting [7]), -2%; in experiment [4] (setting [8]) it was -1%; in experiment [4] (at 50.0 µM), 40.9%. Moreover, the growth inhibition in experiment [5] (setting [7]) is -5%; in experiment [5] (setting [8]) it was -7%; in experiment [5] (at 50.0 µM), -1.1%; in experiment [6] (setting [7]), 0%; in experiment [6] (setting [8]) it was -4%; in experiment [6] (at 50.0 µM) it was 2.55%.
As for `CC(C)(c1ccccc1)c1ccc2[nH]c(C(C)(C)c3ccccc3)c(CC(=O)O)c2c1`, the growth inhibition in experiment [1] (setting [7]) was 2%; in experiment [1] (setting [8]), 93% (active); in experiment [1] (at 50.0 µM), 93.7% (active); in experiment [2] (setting [7]), 10%; in experiment [2] (setting [8]) it was 80% (active); in experiment [2] (at 50.0 µM), 69.5%. Further, the growth inhibition is 10% in experiment [3] (setting [7]); 96% (active) in experiment [3] (setting [8]); 85.7% (active) in experiment [3] (at 50.0 µM); 0% in experiment [4] (setting [7]); 95% (active) in experiment [4] (setting [8]); 96% (active) in experiment [4] (at 50.0 µM). Also, the growth inhibition in experiment [5] (setting [7]) is -3%; in experiment [5] (setting [8]), 96% (active); in experiment [5] (at 50.0 µM), 94.8% (active); in experiment [6] (setting [7]), 17%; in experiment [6] (setting [8]), 96% (active); in experiment [6] (at 50.0 µM) it was 96% (active).
Regarding `COc1nc(Nc2ccc(/C=C/c3ccc(Nc4nc(OC)nc(N(CCO)CCO)n4)cc3S(=O)(=O)O)c(S(=O)(=O)O)c2)nc(N(CCO)CCO)n1`, the growth inhibition in experiment [1] (setting [7]) is -4%; in experiment [1] (setting [8]), 53%; in experiment [1] (at 50.0 µM), 14.2%; in experiment [2] (setting [7]) it was -4%; in experiment [2] (setting [8]) it was 37%; in experiment [2] (at 50.0 µM) it was 58.9%. The growth inhibition in experiment [3] (setting [7]) was -3%; in experiment [3] (setting [8]), 51%; in experiment [3] (at 50.0 µM), 45.8%; in experiment [4] (setting [7]), -1%; in experiment [4] (setting [8]), 17%; in experiment [4] (at 50.0 µM), 5.8%. In addition, the growth inhibition in experiment [5] (setting [7]) was -4%; in experiment [5] (setting [8]), 28%; in experiment [5] (at 50.0 µM) it was 3.2%; in experiment [6] (setting [7]) it was 0%; in experiment [6] (setting [8]), 49%; in experiment [6] (at 50.0 µM) it was 80.4% (active).
As to `Cc1ccc([PH+](CC[PH+](c2ccccc2)c2ccccc2)c2ccc(C)cc2)cc1.Cc1ccc([PH+](CC[PH+](c2ccccc2)c2ccccc2)c2ccc(C)cc2)cc1.[Pt]`, the growth inhibition in experiment [1] (setting [7]) is 40%; in experiment [1] (setting [8]) it was 88% (active); in experiment [1] (at 50.0 µM) it was 88.8% (active); in experiment [2] (setting [7]), 26%; in experiment [2] (setting [8]) it was 91% (active); in experiment [2] (at 50.0 µM), 90.7% (active). Further, the growth inhibition was 33% in experiment [3] (setting [7]); 95% (active) in experiment [3] (setting [8]); 91.3% (active) in experiment [3] (at 50.0 µM); 34% in experiment [4] (setting [7]); 93% (active) in experiment [4] (setting [8]); 89.8% (active) in experiment [4] (at 50.0 µM). Further, the growth inhibition in experiment [5] (setting [7]) was 29%; in experiment [5] (setting [8]), 94% (active); in experiment [5] (at 50.0 µM), 90.7% (active); in experiment [6] (setting [7]), 39%; in experiment [6] (setting [8]), 93% (active); in experiment [6] (at 50.0 µM), 88.5% (active).
On to `C[n+]1c(-c2cccc(OCCOCCOc3cccc(-c4c5cc(N)ccc5c5ccc(N)cc5[n+]4C)c3)c2)c2cc(N)ccc2c2ccc(N)cc21`, for which the growth inhibition in experiment [1] (setting [7]) was 36%; in experiment [1] (setting [8]), 96% (active); in experiment [1] (at 50.0 µM), 85.5% (active); in experiment [2] (setting [7]), 6%; in experiment [2] (setting [8]), 95% (active); in experiment [2] (at 50.0 µM) it was 82.7% (active). The growth inhibition in experiment [3] (setting [7]) was 25%; in experiment [3] (setting [8]), 97% (active); in experiment [3] (at 50.0 µM) it was 81.3% (active); in experiment [4] (setting [7]), 10%; in experiment [4] (setting [8]), 59%; in experiment [4] (at 50.0 µM) it was 62.9%. Further, the growth inhibition in experiment [5] (setting [7]) was 22%; in experiment [5] (setting [8]) it was 94% (active); in experiment [5] (at 50.0 µM) it was 78.8% (active); in experiment [6] (setting [7]) it was 35%; in experiment [6] (setting [8]) it was 95% (active); in experiment [6] (at 50.0 µM) it was 86.5% (active).
For `Cc1ccc(I)c(C(C)(C)O)c1`, the growth inhibition is 4% in experiment [1] (setting [7]); 71% (active) in experiment [1] (setting [8]); 94.8% (active) in experiment [1] (at 50.0 µM); 4% in experiment [2] (setting [7]); 75% (active) in experiment [2] (setting [8]); 56.6% in experiment [2] (at 50.0 µM). Further, the growth inhibition in experiment [3] (setting [7]) was 4%; in experiment [3] (setting [8]), 77% (active); in experiment [3] (at 50.0 µM), 58.6%; in experiment [4] (setting [7]), 1%; in experiment [4] (setting [8]), 30%; in experiment [4] (at 50.0 µM), 30.8%. Besides, the growth inhibition in experiment [5] (setting [7]) is -1%; in experiment [5] (setting [8]), 86% (active); in experiment [5] (at 50.0 µM), 95.2% (active); in experiment [6] (setting [7]) it was 7%; in experiment [6] (setting [8]), 91% (active); in experiment [6] (at 50.0 µM) it was 70.2% (active).
Turning to `c1ccc(C[n+]2cccc(-c3cc4ccccc4[nH]3)c2)cc1`, the growth inhibition in experiment [1] (setting [7]) is 12%; in experiment [1] (setting [8]), 14%; in experiment [1] (at 50.0 µM), -21.7%; in experiment [2] (setting [7]), 0%; in experiment [2] (setting [8]), -42%; in experiment [2] (at 50.0 µM), -24.6%. The growth inhibition in experiment [3] (setting [7]) was -9%; in experiment [3] (setting [8]) it was 17%; in experiment [3] (at 50.0 µM), -45.2%; in experiment [4] (setting [7]), -46%; in experiment [4] (setting [8]), -23%; in experiment [4] (at 50.0 µM), 77.3% (active). Moreover, the growth inhibition is -17% in experiment [5] (setting [7]); -9% in experiment [5] (setting [8]); -43.5% in experiment [5] (at 50.0 µM); -1% in experiment [6] (setting [7]); 13% in experiment [6] (setting [8]); -3.55% in experiment [6] (at 50.0 µM).
Turning to `CCC(c1ccc(O)cc1)C(CC)c1ccc(O)c(O)c1` (stereo not given), the growth inhibition in experiment [1] (setting [7]) is 16%; in experiment [1] (setting [8]), 98% (active); in experiment [1] (at 50.0 µM), 99.6% (active); in experiment [2] (setting [7]) it was 12%; in experiment [2] (setting [8]) it was 99% (active); in experiment [2] (at 50.0 µM) it was 99.5% (active). For the same compound, the growth inhibition in experiment [3] (setting [7]) was 13%; in experiment [3] (setting [8]), 99% (active); in experiment [3] (at 50.0 µM) it was 99.5% (active); in experiment [4] (setting [7]), -2%; in experiment [4] (setting [8]), 99% (active); in experiment [4] (at 50.0 µM) it was 99.4% (active). Also, the growth inhibition in experiment [5] (setting [7]) was 10%; in experiment [5] (setting [8]) it was 98% (active); in experiment [5] (at 50.0 µM) it was 99.5% (active); in experiment [6] (setting [7]), 12%; in experiment [6] (setting [8]), 97% (active); in experiment [6] (at 50.0 µM), 99.5% (active).
